The values below come from PubChem BioAssay.

“And” between values parts separate entries of the source, which are not always exact repeats. Equal entries are not always repeated. For part of these data: Measured potencies and affinities stand elsewhere. The source made the active and inactive calls. Cut-off read from the data, not from the text of the source, unless noted: active = parasite load remaining mostly below about 12% (no sharp cut-off); inactive = mostly above about 10%.

As usually defined, the inhibition is the change of the read-out against control, counted positive when it falls. The viability is a read-out of living cells in per cent, often relative to untreated cells.

Experiment [1] can be described thus: blockers of polyQ-driven CASP3 activation – cell-based (AID 1583). Particulars: polyglutamine-induced caspase-3 activation, cell assay; stronger effect = higher value;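 tested at 10 µM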.
A short description of experiment [2]: yeast 75Q aggregation reduction – 75Q-TubU reporter (AID 1593). Particulars: Yeast 75Q polyglutamine aggregation reporter.
Experiment [3] can be described thus: restoration of touch response, mutant HTT neurons – whole organism, C. elegans mechanosensory neurons, N-terminal huntingtin (AID 1599). Particulars: C. elegans polyQ-huntingtin mechanosensory neurons, stronger effect = higher value.
Experiment [4] is described as follows: blockers of cytochrome c efflux from mitochondria – biochemical, purified mitochondria (AID 1603).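 Note: mouse liver mitochondria challenged with calcium chloride; signal normalized to the plate average as 100%.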 Conditions: stronger effect = lower value.
Experiment [5] in a line: polyglutamine aggregate formation blockers (AID 1604). Particulars: polyglutamine-induced protein aggregation inhibition assay; stronger effect = higher value; tested at 2.5 µM.
Experiment [6] can be described thus: glutamate transport activators, MN-1 cells, MN-1 cell line (AID 1612).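 Note: tested at 1 µM final; 0% = mean of DMSO vehicle wells on each plate; positive means more glutamate uptake than control and negative means less.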 Particulars: MN-1 motor neuron cells, stronger effect = higher value.
The nature of experiment [7]: GFP-Q80 aggregate reduction, neuronal-like cells, cell-based, NGF-treated PC12, GFPQ80 (AID 1614).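 Note: lower means fewer inclusions and 0 means no inclusions at all.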 Conditions: PC12 NGF-treated GFP-polyQ80 inclusion reduction.
A short description of experiment [8]: 75Q-TubH aggregate inhibition, S. cerevisiae, yeast (AID 1616). Particulars: S. cerevisiae 75Q-TubH polyglutamine aggregation suppression; stronger effect = higher value.
Experiment [9] can be described thus: P. berghei load reduction in hepatocytes – cell-based, HepG2, luciferase luminescence, HepG2 viability, primary screen (AID 624349).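 Note: 100% = mean of DMSO negative control wells on the same plate.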 Conditions: P. berghei liver stage in HepG2, luciferase luminescence, concentration not given here; parasite load remaining: stronger effect = lower value; viability: measured here: HepG2 viability without parasites.
Experiment [10] relates to Hepatitis C virus NS3 helicase. The experiment in a line: blockers of NS3h binding to ssDNA – biochemical, fluorescence polarization, LOPAC1280 library, primary screen (AID 687035; in the data active = inhibition above about 37%). Conditions: Purified HCV NS3 helicase, Cy5-dT15 ssDNA binding fluorescence polarization; stronger effect = higher value; concentration not given here. Background: In fluorescence polarisation assays a small probe gives low polarisation when free and higher when bound to something large.

Experiment [11] can be described thus: compounds altering Cy5-DNA-NS3h complex signal – biochemical, LOPAC1280, artefact control for HCV NS3 helicase inhibitor project (AID 687037; call rule not given here). Particulars: Cy5-DNA-NS3h complex fluorescence interference counterscreen. (The purpose of a counterscreen is to sort out artefacts and off-target activity.)
Experiment [12] in a line: EMT-state selective cytotoxicity in co-culture – imaging, PC-3E GFP, TEM4-18 mCherry, primary screen (AID 1345086;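 active = compounds killing one labelled cell type while sparing the other, by normalised counts and ratio limits, not self-fluorescent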;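 for all read-outs here: cells exposed to compound for 72 h before imaging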;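 for red/green cell ratio (normalised): normalised mesenchymal count divided by normalised epithelial count so high means epithelial killing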). Particulars: PC-3E GFP / TEM4-18 mCherry co-culture, imaging cell counts, at 1 µM; for red/green cell ratio (normalised): actives lie on both sides, counts scaled to control wells, 1 = unselective.
Experiment [13] is described as follows: viability loss with induced miR-34 in A549 – imaging, A549 dox-inducible miR-34, nuclei and caspase counts, primary screen (AID 1347080;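 active = compounds whose cell count with miR-34 switched on is under 0.7 times the count with it off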). Particulars: A549 miR-34 inducible, Hoechst nuclei count, 48 h.
Experiment [14] in a line: galactose survival enhancers in mitochondrial complex I cybrids – cell-based, galactose medium, ATP luminescence, primary screen (AID 1645843;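 active = z-score of at least 1.8 in each of two replicates, scored against plate mean and spread of sample wells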;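 note: positive z means more ATP and so rescue of galactose-driven cybrid death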). Conditions: complex I mutant cybrid cells, 72 h, stronger effect = higher value.
[15] abbreviates: measured here: epithelial PC-3E GFP cell survival.
[16] abbreviates: measured here: mesenchymal TEM4-18 mCherry cell survival.
The mark [17] stands for this setting: stronger effect = lower value, cell number ratio, induced over uninduced.
Setting [18] is: measured here: relative caspase fold change +Dox/-Dox.
Setting [19] is: measured here: total cells with miR-34 induction, stronger effect = lower value.
Where [20] appears, read: measured here: total cells without miR-34 induction.

For `NC(N)=N/N=C\c1c(Cl)cccc1Cl`, the inhibition in [1] is -8.15%; in experiment [10], 0% (inactive). The compound further displayed a score in experiment [2] of 1.22. Also, the rescue above control in experiment [3] was -12.2. In addition, the cytochrome c release ratio in experiment [4] amounted to 1.41. The inhibition of aggregation in experiment [5] was determined as 61%. The glutamate uptake change in experiment [6] was 33.9%. Moreover, in experiment [7], the inclusion score was 2. The aggregation suppression score in experiment [8] stood at 0.91. Besides, the parasite load remaining in [9] is 56% (inactive) and 40.7% (inactive). Further, in experiment [9], the viability was 69.3% and 86.4%. Moreover, the fluorescence ratio (interference) in experiment [11] was 1 (inactive). Further, the red/green cell ratio (normalised) in experiment [12] was 1.13 (inactive). Also, the normalised cell number was found to be 1.05 in experiment [12] (setting [15]) and 1.18 in experiment [12] (setting [16]). The fold change in experiment [13] (setting [17]) is 0.816 (inactive); in [13] (setting [18]), 0.826. Further, the cell count in experiment [13] (setting [19]) was found to be 8780; in experiment [13] (setting [20]), 10800.

`CC1(C)O[C@@H]2CC3C4CCC5=CC(=O)C=C[C@]5(C)[C@@]4(F)[C@@H](O)C[C@]3(C)[C@]2(C(=O)CO)O1` (stereo partly specified): in experiment [1], the inhibition turned out to be 7.99%. Besides, the score in [2] came to 0.99. Besides, the rescue above control in experiment [3] is -3.95. The cytochrome c release ratio in experiment [4] worked out at 1.15. Further, the inhibition of aggregation in experiment [5] was found to be 85.2%. Further, in experiment [6], the glutamate uptake change amounted to 20.7%. This compound had an inclusion score in experiment [7] of 2. In experiment [8], this compound registered an aggregation suppression score of 1.19. The parasite load remaining in [9] is 187% (inactive) and 62.4% (inactive). In addition, in experiment [9], the viability is 64.4% and 84.9%. The red/green cell ratio (normalised) in experiment [12] was 1.43 (inactive). Moreover, the figures for the normalised cell number in [12] (setting [15]) and in [12] (setting [16]) were 0.86 and 1.23, respectively. Besides, the fold change was 0.787 (inactive) in [13] (setting [17]) and 3.14 in experiment [13] (setting [18]). In addition, the cell count worked out at 6650 in experiment [13] (setting [19]) and 8440 in experiment [13] (setting [20]).

For `C#C[C@]1(O)CCC2C3CCC4=C(CCC(=O)C4)C3CC[C@@]21C` (stereo partly specified), the inhibition in experiment [1] was -10.6%. This compound also gave a score in experiment [2] of 0.8. In [3], this compound registered a rescue above control of -0.46. In addition, the cytochrome c release ratio in experiment [4] was 1.11. The inhibition of aggregation in experiment [5] was 55.6%. In [6], the glutamate uptake change was -10.2%. This compound registered an aggregation suppression score in experiment [8] of 0.537. The parasite load remaining in [9] is 73.4% (inactive) and 48.3% (inactive). For the same compound, the viability in [9] is 71.3% and 92%. In addition, in experiment [12], the red/green cell ratio (normalised) was 1.12 (inactive). For the same compound, the normalised cell number was determined as 1.18 in [12] (setting [15]) and 1.32 in experiment [12] (setting [16]). For the same compound, the fold change in [13] (setting [17]) is 0.929 (inactive); in experiment [13] (setting [18]) it was 1.51. Besides, the cell count in [13] (setting [19]) was 11200; in experiment [13] (setting [20]), 12100.

As to `CC12CCC(=O)C=C1CCC1C2[C@@H](O)CC2(C)C1CC[C@]2(O)C(=O)COP(=O)(O)O` (stereo partly specified), in experiment [1], the inhibition was -6.16%. The compound further gave a score in experiment [2] of 1.65. In [3], this compound displayed a rescue above control of -3.35. In addition, the cytochrome c release ratio in experiment [4] came to 1.1. For the same compound, the inhibition of aggregation in experiment [5] amounted to 44.7%. In addition, the glutamate uptake change in [6] was 26.3%. The inclusion score in experiment [7] turned out to be 2. The compound also showed an aggregation suppression score in experiment [8] of 1.46. Also, the parasite load remaining in experiment [9] is 75.6% (inactive). The viability in experiment [9] turned out to be 91.2%. Further, the red/green cell ratio (normalised) in [12] was 0.95 (inactive). The normalised cell number in experiment [12] (setting [15]) worked out at 1.05; in experiment [12] (setting [16]), 0.99. For the same compound, the fold change in experiment [13] (setting [17]) was 0.789 (inactive); in experiment [13] (setting [18]), 1.68. In addition, the values for the cell count in [13] (setting [19]) and in [13] (setting [20]) were 7430 and 9410, respectively.

`C[C@]12CCC3c4ccc(OS(=O)(=O)O)cc4CCC3C1CCC2=O` (stereo partly specified): the parasite load remaining in experiment [9] is 45.1% (inactive). In addition, the viability in experiment [9] was found to be 102%. Besides, the red/green cell ratio (normalised) in experiment [12] is 0.91 (inactive). For the same compound, the normalised cell number came out at 0.94 in experiment [12] (setting [15]) and 0.86 in experiment [12] (setting [16]). Besides, the fold change in [13] (setting [17]) was 0.918 (inactive) and 0.865 (inactive); in [13] (setting [18]) it was 1.03 and 4.55. Further, the cell count in experiment [13] (setting [19]) is 9150 and 11800; in [13] (setting [20]) it was 9970 and 13700. Besides, in [14], the z-score is 0.9 (inactive).

As to `CCC(=O)OCC(=O)C1(OC(=O)CC)C(C)CC2C3CCC4=CC(=O)C=CC4(C)C3(Cl)C(O)CC21C` (stereo unspecified), the inhibition in [1] is -26%. Besides, the score in experiment [2] was determined as 0.15. Besides, the rescue above control in experiment [3] is -4.19. Besides, the cytochrome c release ratio in experiment [4] stood at 1.11. Moreover, the inhibition of aggregation in experiment [5] was 41.7%. Moreover, the glutamate uptake change in experiment [6] stood at 23.7%. Moreover, in experiment [7], the inclusion score is 2. The compound also gave an aggregation suppression score in experiment [8] of 1.25. In addition, in experiment [9], the parasite load remaining was 142% (inactive) and 79.4% (inactive). Also, the viability in [9] was 78.6% and 97.5%. Further, in [12], the red/green cell ratio (normalised) was 1.47 (inactive). Further, the results for the normalised cell number in experiment [12] (setting [15]) and in experiment [12] (setting [16]) were 0.88 and 1.29, respectively. Moreover, the results for the fold change in experiment [13] (setting [17]) and in experiment [13] (setting [18]) were 0.749 (inactive) and 1.52, respectively. Also, the cell count in [13] (setting [19]) came to 6530; in experiment [13] (setting [20]), 8720.
